From the supplement of paper PMC6555819

Legend:
Assay in all cases: PBM binding z-score (relative to random genomic background probes); higher = stronger binding; sequences stand for … in GC…GCGATTGACAGCGTAGAATGAAGG
[1] = system: FXR:RXRa (NR concentration 270 nM, RXRa partner concentration 90 nM)
Outline: (§1)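 Regression normalization was applied to scanned fluorescence from custom Agilent 4×180K protein-binding microarrays. Before scanning, arrays were incubated 1 h with ligand-free nuclear receptor dimers, and binding was detected with antibodies against each partner (one per run). Binding z-scores use the random background probes as reference.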

[2] = system: LXRa:RXRa (NR concentration 270 nM, RXRa partner concentration 90 nM)
Outline: as §1

[3] = system: LXRa homodimer (NR concentration 270 nM)
Outline: as §1

[4] = system: LXRb:RXRa (NR concentration 270 nM, RXRa partner concentration 90 nM)
Outline: as §1

[5] = system: LXRb homodimer (NR concentration 270 nM)
Outline: as §1

[6] = system: PPARa:RXRa (NR concentration 270 nM, RXRa partner concentration 90 nM)
Outline: as §1

[7] = system: PPARg:RXRa (NR concentration 180 nM, RXRa partner concentration 90 nM)
Outline: as §1

[8] = system: PPARg:RXRa 270nM:90nM, anti-RXR (NR concentration 270 nM, RXRa partner concentration 90 nM)
Outline: as §1

[9] = system: PPARg:RXRa 30nM:10nM, anti-RXR (NR concentration 30 nM, RXRa partner concentration 10 nM)
Outline: as §1

[10] = system: PPARg:RXRa 90nM:30nM, anti-RXR (NR concentration 90 nM, RXRa partner concentration 30 nM)
Outline: as §1

[11] = system: PPARg:RXRa DBDmut IVT, anti-RXR (DBD mutation: RXRa K156A/R161A, NR concentration 270 nM, RXRa partner concentration 90 nM)
Outline: as §1

[12] = system: PPARg:RXRa IVT, anti-PPARg (NR concentration 270 nM, RXRa partner concentration 90 nM)
Outline: as §1

[13] = system: PPARg DBDmut:RXRa IVT, anti-PPARg (DBD mutation: PPARg1 K132A/R137A, NR concentration 270 nM, RXRa partner concentration 90 nM)
Outline: as §1

[14] = system: PPARg DBDmut IVT, anti-PPARg (DBD mutation: PPARg1 K132A/R137A, NR concentration 270 nM)
Outline: as §1

[15] = system: PPARg homodimer (NR concentration 180 nM)
Outline: as §1

[16] = system: PXR:RXRa (NR concentration 270 nM, RXRa partner concentration 90 nM)
Outline: as §1

[17] = system: PXR homodimer (NR concentration 270 nM)
Outline: as §1

[18] = system: RARa:RXR (NR concentration 270 nM, RXRa partner concentration 90 nM)
Outline: as §1

[19] = system: RARa homodimer (NR concentration 270 nM)
Outline: as §1

[20] = system: RARb:RXRa (NR concentration 270 nM, RXRa partner concentration 90 nM)
Outline: as §1

Row | Sequence | PBM binding z-score [1] | PBM binding z-score [2] | PBM binding z-score [3] | PBM binding z-score [4] | PBM binding z-score [5] | PBM binding z-score [6] | PBM binding z-score [7] | PBM binding z-score [8] | PBM binding z-score [9] | PBM binding z-score [10] | PBM binding z-score [11] | PBM binding z-score [12] | PBM binding z-score [13] | PBM binding z-score [14] | PBM binding z-score [15] | PBM binding z-score [16] | PBM binding z-score [17] | PBM binding z-score [18] | PBM binding z-score [19] | PBM binding z-score [20]
1 | CCTCGCAGGCCAGGGTCACTCAAGCATTTCGCTT | 2.11 | 1.69 | -0.251 | 2.06 | -0.654 | 3.01 | 0.19 | 1.04 | -0.771 | 0.0823 | -0.539 | 0.241 | -0.923 | -1.57 | 1.02 | 2.49 | -0.431 | 3.1 | -0.222 | 2.54
2 | AGAATGAGGTTAAGATCAGAGAAACAGAATACAT | 2.3 | 2.12 | 0.0426 | 1.9 | -0.125 | 3.61 | 2.54 | 2.18 | 0.874 | 1.71 | 2.25 | 2.51 | 1.54 | 1.04 | 0.538 | 1.22 | 0.611 | 2.03 | 0.226 | 1.86
3 | CTAGACAGGTGAAAGGTAACTCAGTCTGGTACGC | 0.53 | 0.864 | -0.332 | 0.732 | -0.56 | 3.4 | 6.11 | 6.66 | 5.12 | 6.47 | 1.94 | 3.43 | 0.142 | 0.0221 | 0.635 | 0.951 | -0.397 | 1.91 | -0.0814 | 1.22
4 | TCTCGGAAGACACGAAGGTCAGAGCTTTCCAGAG | 0.883 | 0.652 | -0.454 | 0.74 | -0.988 | 1.79 | 0.356 | 1.57 | 2.55 | 1.71 | 1.64 | 0.221 | -0.344 | -0.823 | 0.689 | 1.12 | -0.144 | 1.53 | -0.631 | 2.27
5 | ACTAGCGGGCCAAGTTTGGGTCACTCAAACAAAG | 0.106 | -0.183 | -0.598 | 0.723 | -0.855 | 1.5 | -0.111 | 0.168 | -0.66 | 0.126 | 0.418 | 0.997 | -0.878 | -0.789 | 0.424 | 0.722 | -0.623 | 1.51 | -1.37 | 1.64
6 | AATACAGGGTCATCGTAGGCCAGATTACGCACAG | 7.31 | 6.79 | 2.75 | 4.95 | 1.56 | 5.92 | 6.61 | 6.1 | 3.14 | 4.89 | 2.88 | 4.16 | 2.1 | 1.86 | 3.02 | 5.14 | 0.561 | 5.6 | 0.954 | 4.27
7 | AGAAGGAGGGCACGCTGAGTTGATAGCAGAGTAG | 0.55 | 0.52 | -0.359 | 0.551 | 0.0256 | 1.83 | 1.89 | 1.81 | 0.436 | 1.01 | 4.39 | 4.02 | 0.794 | 0.398 | 0.378 | 1.16 | 0.294 | 0.766 | -0.141 | 2.32
8 | TCGAGTAGGTTAGGCGCATTCAGAATGGCGTCGA | -0.434 | -0.29 | -0.682 | -0.547 | -1.16 | 0.216 | -0.326 | 0.786 | 0.835 | 0.489 | 1.8 | 0.832 | -1.24 | -1.21 | -1.2 | -0.58 | -0.715 | -0.497 | -1.02 | 0.105
9 | CCGACTGGGGCAAGGTTACCATCACGCACAGCCA | 0.162 | 0.447 | -0.106 | 0.674 | -1.14 | 1.79 | 2.72 | 3.61 | 0.851 | 2.78 | 3.35 | 3.48 | -0.952 | -0.665 | 0.946 | 0.175 | 0.0478 | 0.822 | -0.0498 | 1.5
10 | GCTAGCAGGCCATTTGTGTCACTCAATGACGGGC | -0.539 | -0.568 | -1.12 | -1.03 | -0.864 | -0.398 | 0.274 | -0.38 | -0.669 | -0.744 | 1.46 | 0.556 | -0.775 | -0.917 | -0.822 | -0.691 | -0.552 | -0.532 | -0.827 | 0.161
11 | ATCTCTAGGTAACACTCAGTTCAGTGAAGAACGC | 0.92 | 1.1 | 0.849 | 0.889 | 1.26 | 1.07 | 0.692 | 0.736 | 0.527 | 0.515 | 3.97 | 2.95 | 1.8 | 2.07 | 1.13 | 1.94 | 2.42 | 1.13 | 1.39 | 1.06
12 | TGTAAAAGTTCAAAGGTAACGTAAGTATCCACAC | 6.54 | 6.21 | 4.26 | 4.37 | 1.88 | 5.54 | 6.22 | 6.14 | 3.76 | 5.5 | 0.163 | 2.72 | 1.6 | 1.19 | 2.18 | 5.02 | 2.34 | 5.42 | 1.74 | 4.85
13 | ATATGTAAGTTACATCCGGGTCATTCAGGCTATG | 1.87 | 2.38 | 0.923 | 2.19 | 0.757 | 2.83 | 1.41 | 1.44 | 0.868 | 1.01 | 1.5 | 2.35 | 1.58 | 1.58 | 1.11 | 3.02 | 2.6 | 2.96 | 0.872 | 1.72
14 | CCGGCTGGGGCAAGGTTACCATAACGCACAGCCA | 0.218 | 0.386 | -0.338 | 0.353 | -1.36 | 1.09 | 1.04 | 0.822 | -0.299 | 0.627 | -0.429 | 0.466 | -1 | -1.85 | 0.0716 | 0.337 | -0.654 | 0.922 | -0.728 | 1.64
15 | AGAATGAGGATATACGTAGATCAGGGAAGAAAGT | -0.224 | -0.666 | -0.354 | -0.479 | -0.429 | -0.509 | 0.977 | -0.177 | 0.217 | -0.000713 | -0.138 | -0.218 | 0.0706 | 0.805 | 0.0264 | -0.403 | -0.147 | -0.363 | 0.32 | -0.448
